The whole screen tested about 200,000 compounds, of which about 15 (0.007%) were called active. Cut-off read from the data, not from the text of the source: active = displacement above about 50%; inactive = the rest. Only a selection was taken, and actives are over-represented in it overall.
These compounds were tested against E3 ubiquitin-protein ligase XIAP (Homo sapiens) (UniProt P98170) (assay: small molecules displacing peptide from XIAP – biochemical, IAP family, fluorescence polarization (AID 1018)). Settings: XIAP BIR domain, at 20 µM, active compounds read high.
Sequence of E3 ubiquitin-protein ligase XIAP (Homo sapiens) (P98170 whole entry, looked up, the tested form may be a part): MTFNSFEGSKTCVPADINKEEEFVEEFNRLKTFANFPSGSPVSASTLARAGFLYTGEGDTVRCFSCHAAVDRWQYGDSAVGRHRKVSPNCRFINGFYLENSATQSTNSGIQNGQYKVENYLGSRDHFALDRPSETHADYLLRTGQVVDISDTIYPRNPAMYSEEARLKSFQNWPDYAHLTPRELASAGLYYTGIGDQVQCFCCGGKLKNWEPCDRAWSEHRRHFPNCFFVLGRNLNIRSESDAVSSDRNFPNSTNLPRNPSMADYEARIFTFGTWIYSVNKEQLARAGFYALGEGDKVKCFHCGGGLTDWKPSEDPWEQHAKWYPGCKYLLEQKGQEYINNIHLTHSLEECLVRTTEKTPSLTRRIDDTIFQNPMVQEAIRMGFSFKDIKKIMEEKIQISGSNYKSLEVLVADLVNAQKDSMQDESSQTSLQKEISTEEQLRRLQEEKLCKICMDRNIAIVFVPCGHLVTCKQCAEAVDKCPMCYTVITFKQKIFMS

displacement, active:
O=C1c2ccccc2-c2onc3ccc(NCCCn4ccnc4)c1c23 70.1%
CCCc1nc(NCc2ccc3c(c2)OCO3)c2nnn(Cc3ccccc3Cl)c2n1 51.1%

displacement, inactive:
Cc1cccc(S(=O)(=O)NCC2CCCO2)c1 (configuration not stated) -6.3%
Cc1ccc(-n2c(-c3ccccc3)c[n+]3c2CCc2ccccc2-3)c(C)c1 -4.9%
O=C(COC(=O)c1ccc[n+]([O-])c1)Nc1c(Br)cc([N+](=O)[O-])cc1Br -4.5%
O=C(Nc1cn(-c2ccccc2)nc1-c1ccc(Cl)cc1)c1ccccc1 -8.1%
Fc1cccc(CSc2nc3ccncc3[nH]2)c1 -5.3%
O=C(O)CCCc1nc(-c2ccccc2)no1 -1.3%
C#CCOCCOCCOCCNc1nc(N2CCN(C(=O)[C@H](CCCCN)n3cc([C@@H](N)C(C)CC)nn3)CC2)nc(N2CCN(C(=O)[C@H](CCCCN)n3cc([C@@H](N)CO)nn3)CC2)n1 (some centres not stated) 3.3%
Nc1nc(-c2ccco2)nn1S(=O)(=O)c1ccc(Cl)cc1 -2.1%
CC1CCN(S(=O)(=O)c2ccc(N/N=C(/C#N)C(N)=O)cc2)CC1 -6.4%
CCOc1cc(N2CCOCC2)c(OCC)cc1NC(=O)CSc1ncccn1 -8.5%
COc1cc(OC)c(C(=O)NCC(c2cccs2)N(C)C)cc1OC (configuration not stated) -4.3%
CS(=O)(=O)N(CC(=O)Nc1ccc2c(c1)OCO2)c1ccccc1 0.9%
CCNS(=O)(=O)c1ccc(Br)c(OC)c1 -3.2%
Cc1cc(C)c(NC(=S)N(CCN(C)C)Cc2cccs2)c(C)c1 -10.6%
CCN(CC)CCNC(=O)/C(=C/c1cn(CC)c2ccccc12)NC(=O)c1cc(OC)c(OC)c(OC)c1 -5.1%
Cc1c(N)cccc1-n1cnnn1 -4%
COc1ccc(/C(O)=C2/C(=O)C(=O)N(CCN(C)C)C2c2cccnc2)cc1OC (configuration not stated) -8.8%
Cc1cc(C(F)(F)F)nn1CC(=O)N(C)c1ccccc1 -1.9%
CN1CCN(C2CCCCCC2)CC1 -7.6%
COc1ccc(NC(=O)CSc2nnc(NC(=O)c3ccccc3C(=O)O)s2)cc1 -4.3%
Cc1ccc(Cn2nnc3c(=O)[nH]c(C4CCN(S(=O)(=O)c5ccc(C)cc5)CC4)nc32)cc1 -2%
O=C(O)[C@H](Cc1ccccc1)N1Cc2ccccc2C1=O 2.3%
Cc1ccc(C(NC(N)=O)c2ccccc2C)cc1 (configuration not stated) -1.9%
CCC(C)NC(=O)Cc1c(OC)ccc2cc(Br)ccc12 (configuration not stated) -4.6%
CCOC(=O)C1(CC2CC2)CCN(S(=O)(=O)/C=C/c2ccccc2)CC1 -6.8%

— PubChem BioAssay AID1018 (Sanford-Burnham Center for Chemical Genomics, 2008)
